Consider five compounds from PubChem BioAssay.

Assay [1] in a line: small molecules captured by biotinylated probe aFSTL3 – biochemical, small-molecule microarray, fluorescence 635/667, stem cell growth factor project, primary screen (AID 1064).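 Also: measures binding of the biotinylated anti-FSTL3 antibody to printed compounds.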 Conditions: higher = more signal.
A short description of assay [2]: binders from COS7 lysate, DM2A8 probe, primary screen, torsin A project, cell lysate, small-molecule microarray, fluorescence 635/667 (AID 1065). Conditions: higher = more signal, COS7 lysate expressing mutant human TOR1A.
Assay [3] can be described thus: small molecules captured by biotinylated probe aFGF2 – biochemical, small-molecule microarray, fluorescence 635/667, stem cell growth factor project, primary screen (AID 1067).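 Also: measures binding of biotinylated aFGF2 protein to printed compounds on slides; z-score merges feature fluorescence and signal-to-noise across triplicate slides.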 Particulars: higher = more signal.
The nature of assay [4]: small molecules captured by biotinylated probe aFGF10 – biochemical, small-molecule microarray, fluorescence 635/667, stem cell growth factor project, primary screen (AID 1071).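 Also: score merges 667 nm spot intensity and signal to noise from triplicate slides.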 Particulars: higher = more signal.
The target of assay [5] is Neurogenic locus notch homolog protein 2 (Homo sapiens) (UniProt Q04721). Nature of the assay: small molecules binding Notch2 protein – biochemical, small-molecule microarray, 635 nm fluorescence, stem cell growth factors, primary screen (AID 1073). Conditions: higher = more signal.
Assay [6] addresses Pro-neuregulin-1, membrane-bound isoform (Homo sapiens) (UniProt Q02297). The assay is described as follows: small molecules binding neuregulin-1 protein – biochemical, small-molecule microarray, fluorescence 635/667, psychiatric disease protein project, primary screen (AID 1075).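 Also: score combines 667 nm spot fluorescence with signal to noise.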 Particulars: NRG1 binding, 635 nm fluorescence, higher = more signal.
Assay [7] deals with Neuregulin-1 EGF-like domain. Nature of the assay: small molecules binding NRG1 EGF domain – biochemical, small-molecule microarray, 635 nm fluorescence, primary screen (AID 1081).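 Also: binding of the protein to compounds printed on small-molecule microarray slides.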 Conditions: higher = more signal.
Assay [8] can be described thus: FRG1 expression reporter modulators in myotubes – cell-based, C2C12 myotubes, firefly/Renilla luciferase, luminescence, FRG1 inhibition for FSHD, primary screen (AID 1084). Particulars: FRG1 promoter luciferase, higher = more signal, called active from +8 up or from −8 down.
The nature of assay [9]: small molecules captured by biotinylated probe aFST – biochemical, small-molecule microarray, fluorescence 635/667, stem cell growth factor project, primary screen (AID 1086).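 Also: score merges 667 nm fluorescence with signal-to-noise of each printed compound spot.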 Conditions: higher = more signal.
Assay [10] in a line: binders of probe aHhip on microarray, primary screen, stem cell growth factor project, biochemical, small-molecule microarray, fluorescence 635/667 (AID 1087).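 Also: score merges spot fluorescence at 667nm with spot signal to noise ratio.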 Conditions: higher = more signal.
For assay [11], the system named is PRMT1 (protein arginine N-methyltransferase 1). Nature of the assay: small molecules binding arginine methyltransferase PRMT1 – biochemical, small-molecule microarray, 635 nm fluorescence, primary screen (AID 1088).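 Also: binding of Prmt1 protein to compounds spotted on small-molecule microarray slides.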 Conditions: higher = more signal.
Assay [12] in a line: growth effects on S. cerevisiae YJM789 – YJM789 clinical isolate, OD600, 24 h, basal, primary screen (AID 1089).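 Also: growth of clinical yeast isolate S. cerevisiae YJM 789 seeded 1000 cells per well; test concentration not given here.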 Conditions: higher = more signal, called active from +8 up or from −8 down.
A short description of assay [13]: S. pombe growth modifiers, basal conditions – strain 972, OD600, 24 h, no modulator, primary screen (AID 1090).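 Also: basal condition with compound alone and no growth modifier present; test concentration not given here.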 Conditions: S. pombe 972 growth, higher = more signal, called active from +8 up or from −8 down.
A short description of assay [14]: budding yeast growth modifiers under rapamycin – strain BY4716, OD600, 96 h, primary screen (AID 1091). Also: test concentration not given here. Particulars: S. cerevisiae BY4716 + rapamycin, higher = more signal, called active from +8 up or from −8 down.
Assay [15] has as its target Torsin-1A-interacting protein 2 (Homo sapiens) (UniProt Q8NFQ8). The assay is described as follows: small molecules binding lysate-expressed LULL1 – cell lysate, human LULL1 lysate, 635/667 nm fluorescence, primary screen (AID 1092).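 Also: probe is lysate of COS7 cells overexpressing human LULL1; score merges per-feature 667 nm fluorescence with signal-to-noise.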 Particulars: small-molecule microarray, hLULL1 lysate binding, 635 nm fluorescence; higher = more signal.
A short description of assay [16]: optical density change of DRC41 E. coli – strain DRC41, OD650, 24 h, E. coli filamentation project, primary screen (AID 1093).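 Also: MC1000 strain lacking acrAB efflux and sulA so SOS filamentation is blocked; test concentration not given here.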 Conditions: E. coli DRC41 growth, higher = more signal, called active from +8 up or from −8 down.
Assay [17] can be described thus: probe aLefty2 binding to arrayed compounds – biochemical, biotinylated probe, 635/667 nm fluorescence, primary screen (AID 1094).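 Also: score merges spot fluorescence near 667 nm with spot signal-to-noise ratio.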 Conditions: small-molecule microarray, higher = more signal.
The subject of assay [18] is Noggin (protein binding on small-molecule microarray). The assay is described as follows: small molecules binding Noggin protein – biochemical, 635/667 nm fluorescence, primary screen (AID 1095).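 Also: score merges 667 nm feature fluorescence with signal to noise over triplicate slides.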 Conditions: 635 nm fluorescence, higher = more signal.
Assay [19] addresses Neurogenic locus notch homolog protein 3 (Homo sapiens) (UniProt Q9UM47). Nature of the assay: small molecules binding NOTCH3 protein – biochemical, 635/667 nm fluorescence, primary screen (AID 1096). Conditions: small-molecule microarray, 635 nm fluorescence, higher = more signal.
Assay [20] is described as follows: probe aEGFR binding to arrayed compounds – biochemical, biotinylated probe, 635/667 nm fluorescence, primary screen (AID 1097).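 Also: probe is a biotinylated anti-EGFR antibody binding compounds printed on slides; score combines fluorescence near 667 nm and signal to noise of each spot.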 Particulars: small-molecule microarray, higher = more signal.

Molecules are shown by their SMILES. Calls of active or inactive are those of the source.

Neurogenic locus notch homolog protein 3 (Homo sapiens), sequence (Q9UM47 whole entry, looked up): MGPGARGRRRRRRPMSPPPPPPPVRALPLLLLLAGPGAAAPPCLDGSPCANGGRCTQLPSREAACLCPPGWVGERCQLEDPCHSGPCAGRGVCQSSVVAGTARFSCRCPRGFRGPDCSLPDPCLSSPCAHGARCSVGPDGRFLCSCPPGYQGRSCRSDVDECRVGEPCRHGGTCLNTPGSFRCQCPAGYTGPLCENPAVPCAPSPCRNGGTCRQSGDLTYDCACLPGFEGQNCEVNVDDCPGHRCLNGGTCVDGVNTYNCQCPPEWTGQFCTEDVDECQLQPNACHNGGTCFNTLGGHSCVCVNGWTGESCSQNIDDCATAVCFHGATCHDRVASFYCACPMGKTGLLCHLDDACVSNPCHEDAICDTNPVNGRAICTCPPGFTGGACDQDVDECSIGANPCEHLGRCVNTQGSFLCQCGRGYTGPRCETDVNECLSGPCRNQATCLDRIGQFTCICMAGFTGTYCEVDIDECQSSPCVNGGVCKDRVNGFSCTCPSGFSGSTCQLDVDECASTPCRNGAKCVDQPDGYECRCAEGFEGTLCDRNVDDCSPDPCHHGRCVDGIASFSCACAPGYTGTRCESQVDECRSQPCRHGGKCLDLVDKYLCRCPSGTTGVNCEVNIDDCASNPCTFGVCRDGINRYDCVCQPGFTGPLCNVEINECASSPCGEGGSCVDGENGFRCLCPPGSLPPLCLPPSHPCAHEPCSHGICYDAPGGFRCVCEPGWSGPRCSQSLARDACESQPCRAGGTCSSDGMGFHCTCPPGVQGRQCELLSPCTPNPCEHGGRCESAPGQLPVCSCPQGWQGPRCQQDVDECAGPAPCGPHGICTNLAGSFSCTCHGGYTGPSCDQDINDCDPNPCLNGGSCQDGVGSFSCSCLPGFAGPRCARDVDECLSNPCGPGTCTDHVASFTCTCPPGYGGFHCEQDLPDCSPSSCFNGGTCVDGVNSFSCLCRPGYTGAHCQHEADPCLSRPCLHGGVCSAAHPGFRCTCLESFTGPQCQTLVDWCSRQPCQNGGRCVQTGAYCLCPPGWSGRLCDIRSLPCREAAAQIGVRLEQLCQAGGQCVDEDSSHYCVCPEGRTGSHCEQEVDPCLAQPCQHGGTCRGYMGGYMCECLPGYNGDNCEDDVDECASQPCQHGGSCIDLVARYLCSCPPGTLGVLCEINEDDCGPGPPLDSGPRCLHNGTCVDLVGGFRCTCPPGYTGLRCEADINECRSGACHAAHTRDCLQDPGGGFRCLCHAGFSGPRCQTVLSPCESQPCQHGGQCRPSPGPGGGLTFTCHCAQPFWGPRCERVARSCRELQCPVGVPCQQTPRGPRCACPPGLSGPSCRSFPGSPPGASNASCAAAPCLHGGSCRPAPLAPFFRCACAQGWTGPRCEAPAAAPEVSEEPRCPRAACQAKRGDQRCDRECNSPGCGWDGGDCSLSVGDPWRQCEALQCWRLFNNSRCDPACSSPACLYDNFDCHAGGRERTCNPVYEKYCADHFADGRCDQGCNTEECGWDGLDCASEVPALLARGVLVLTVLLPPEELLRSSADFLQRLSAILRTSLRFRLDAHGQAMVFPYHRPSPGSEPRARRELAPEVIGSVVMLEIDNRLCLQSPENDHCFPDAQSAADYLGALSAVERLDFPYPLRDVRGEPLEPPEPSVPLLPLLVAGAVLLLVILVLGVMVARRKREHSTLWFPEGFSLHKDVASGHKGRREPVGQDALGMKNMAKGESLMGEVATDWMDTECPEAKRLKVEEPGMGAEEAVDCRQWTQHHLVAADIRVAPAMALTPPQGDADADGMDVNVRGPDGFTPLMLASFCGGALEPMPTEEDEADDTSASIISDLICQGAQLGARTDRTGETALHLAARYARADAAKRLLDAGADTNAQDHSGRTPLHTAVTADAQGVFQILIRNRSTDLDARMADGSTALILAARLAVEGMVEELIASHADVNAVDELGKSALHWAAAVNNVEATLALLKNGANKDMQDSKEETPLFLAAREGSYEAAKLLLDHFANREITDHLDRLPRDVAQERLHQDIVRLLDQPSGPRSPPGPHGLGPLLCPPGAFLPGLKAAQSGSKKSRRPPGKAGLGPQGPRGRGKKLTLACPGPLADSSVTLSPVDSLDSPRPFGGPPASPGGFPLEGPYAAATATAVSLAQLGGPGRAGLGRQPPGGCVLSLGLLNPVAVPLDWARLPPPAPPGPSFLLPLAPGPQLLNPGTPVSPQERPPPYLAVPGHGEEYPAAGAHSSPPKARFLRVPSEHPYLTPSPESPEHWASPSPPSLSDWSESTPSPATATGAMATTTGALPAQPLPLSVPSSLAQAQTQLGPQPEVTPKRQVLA
Torsin-1A-interacting protein 2 (Homo sapiens), sequence (Q8NFQ8 whole entry, looked up): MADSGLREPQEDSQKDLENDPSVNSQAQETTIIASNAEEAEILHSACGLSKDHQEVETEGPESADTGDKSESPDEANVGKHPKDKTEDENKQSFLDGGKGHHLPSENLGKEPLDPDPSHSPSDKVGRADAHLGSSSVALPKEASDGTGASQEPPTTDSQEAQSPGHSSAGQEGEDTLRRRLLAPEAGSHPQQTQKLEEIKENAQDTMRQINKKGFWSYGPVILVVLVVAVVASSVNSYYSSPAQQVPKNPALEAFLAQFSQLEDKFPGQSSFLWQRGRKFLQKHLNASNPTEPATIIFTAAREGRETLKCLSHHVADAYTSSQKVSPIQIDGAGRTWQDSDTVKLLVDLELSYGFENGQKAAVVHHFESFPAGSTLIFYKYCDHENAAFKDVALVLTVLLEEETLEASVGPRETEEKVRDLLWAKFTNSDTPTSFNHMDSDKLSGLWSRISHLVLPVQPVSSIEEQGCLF
Pro-neuregulin-1, membrane-bound isoform (Homo sapiens), sequence (Q02297 whole entry, looked up, the tested form may be a part, canonical isoform): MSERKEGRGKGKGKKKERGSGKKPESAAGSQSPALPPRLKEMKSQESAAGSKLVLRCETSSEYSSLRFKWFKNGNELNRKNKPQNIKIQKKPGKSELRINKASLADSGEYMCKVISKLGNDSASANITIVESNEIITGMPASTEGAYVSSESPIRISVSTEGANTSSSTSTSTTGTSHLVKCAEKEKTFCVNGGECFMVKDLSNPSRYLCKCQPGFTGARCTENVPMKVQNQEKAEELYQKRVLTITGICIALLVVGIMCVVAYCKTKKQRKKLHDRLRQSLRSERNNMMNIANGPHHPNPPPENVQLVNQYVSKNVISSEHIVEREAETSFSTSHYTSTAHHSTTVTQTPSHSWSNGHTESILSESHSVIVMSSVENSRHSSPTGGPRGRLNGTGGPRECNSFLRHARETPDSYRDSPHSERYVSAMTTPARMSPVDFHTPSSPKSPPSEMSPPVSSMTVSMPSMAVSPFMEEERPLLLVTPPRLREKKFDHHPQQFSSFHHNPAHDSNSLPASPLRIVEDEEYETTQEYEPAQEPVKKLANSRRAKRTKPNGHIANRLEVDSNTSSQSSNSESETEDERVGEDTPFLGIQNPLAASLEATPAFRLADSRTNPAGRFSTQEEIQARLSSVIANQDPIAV

On to `CCOC(=O)C1=C[C@@H](C(C)(C)C)N(S(=O)(=O)c2ccc(C)cc2)[C@H]1c1ccc(OC)cc1`, for which the composite z-score is -0.491 in [1]; -0.103 in assay [2]; 0.0111 in assay [3]; 0.726 in [4]; 1.56 in assay [5]; 0.348 in [6]. In addition, the composite z-score is 1.19 in assay [7]; 0.525 in assay [9]; -0.212 in [10]; 1.55 in assay [11]; 3.07 in assay [15]; -0.0865 in assay [17]. Moreover, the composite z-score in assay [18] stood at 1.18; in assay [19], 1.09; in [20], 0.0301. In addition, the z-score in assay [8] was -3.35 (inactive); in [12] it was 0.443 (inactive); in assay [13] it was 2.17 (inactive); in assay [14], 1.54 (inactive); in [16], 0.1 (inactive).
As to `C=C(C(=O)CC[C@@H](OC(=O)c1ccccc1-c1ccccc1C(=O)O)c1ccc(CO)o1)C(C)C`, the composite z-score in assay [1] is -0.422; in assay [2], 1.18; in assay [3], -0.087; in assay [4], 1.03; in assay [5], 0.0438; in assay [6], 0.115. The composite z-score was 0.445 in [7]; 0.379 in assay [9]; -0.0645 in assay [10]; 1.47 in assay [11]; 0.167 in [15]; -0.19 in assay [17]. Besides, the composite z-score in assay [18] is 1.07; in assay [19], 1.07; in assay [20] it was -0.0947. Moreover, the z-score was 0.0639 (inactive) in [8]; -0.595 (inactive) in assay [12]; -0.39 (inactive) in assay [13]; -0.881 (inactive) in assay [14]; -0.249 (inactive) in assay [16].
In the case of `O=C1OCC=C[C@H]2OC34C=CCN(Cn5nnc6ccccc65)C(=O)[C@H]3N(CCO)C(=O)[C@@H]4[C@@H]12` (stereo not given in full), the composite z-score in assay [1] is 0.645; in assay [2] it was 1.9; in [3], -0.129; in assay [4] it was -0.749; in [5], -1.45; in assay [6] it was 0.864. Moreover, the composite z-score in [7] was 0.579; in assay [9], -0.406; in assay [10], -0.139; in assay [11], 0.551; in assay [15], 2.55; in assay [17], -0.0368. The values for the composite z-score in assay [18], in [19] and in assay [20] were -1.88, -0.481 and -0.171, respectively. Besides, the z-score in assay [8] is 0.13 (inactive); in [12], 0.936 (inactive); in [13] it was 0.159 (inactive); in assay [14], 0.294 (inactive); in [16], -0.55 (inactive).
`C=C(C(=O)CC[C@H](OC(=O)c1ccccc1-c1ccccc1C(=O)O)c1ccc(OCCO)cc1)C(C)C`: the composite z-score in [1] is -0.525; in [2], 0.166; in assay [3], 0.0033; in [4], 0.13; in assay [5] it was 0.214; in assay [6] it was 1.76. The composite z-score in assay [7] is 1.26; in assay [9] it was 0.239; in assay [10] it was -0.0994; in assay [11], 1.51; in assay [15], 3.04; in assay [17] it was -0.135. Moreover, the composite z-score in [18] was 0.779; in [19], 0.241; in assay [20], 0.0675. Further, the z-score in assay [8] was 1.72 (inactive); in assay [12], -1.2 (inactive); in [13] it was -0.788 (inactive); in [14], -1.28 (inactive); in assay [16], 0.438 (inactive).
Consider `C#CCN(C(=O)OC(C)(C)C)[C@H](CO)c1ccccc1`, for which the composite z-score in [1] was -0.402; in assay [2], 0.289; in [3], -0.113; in [4], 0.0182; in [5] it was -0.148; in [6], -0.329. Besides, the composite z-score is 0.77 in assay [7]; 0.115 in assay [9]; -0.111 in [10]; 0.738 in [11]; 0.444 in [15]; -0.235 in assay [17]. The composite z-score is 0.582 in [18], 0.524 in assay [19] and -0.198 in assay [20]. Further, the z-score in [8] is -0.0216 (inactive); in assay [12], -0.365 (inactive); in assay [13], -2.99 (inactive); in assay [14], 0.368 (inactive); in [16] it was -0.223 (inactive).
